Reference: PubChem BioAssay AID624296 (National Center for Advancing Translational Sciences (NCATS), 2012)
Out of some 350,000 compounds screened, about 9,900 (2.8%) were called active. Not shown: some 15% with an inconclusive outcome. Many of the other results were omitted from the sample, so actives are more common in it than they were. Values without a mark were called inactive. Calls follow the shape of the dose curve; as a rule, active = well fitted activation curve with a large enough effect; inconclusive = small, poorly fitted or top-dose-only effect; inactive = no such curve, though single readings can be large or run the other way.

Assay: A quantitative high throughput screen for small molecules that induce DNA re-replication in MCF 10a normal breast cells. Also: nearly all actives have a fitted effect of over 50% in size. As to activity, positive = re-replication: % of control where 0% means no effect.
Details: MCF 10A DNA re-replication, Hoechst nuclear intensity, 48 h; series mostly up to 46.1 µM; activity, positive = re-replication: at the top concentration
Potency is read from the fitted curve at half-maximal effect.

| Compound | activity, positive = re-replication | Potency |
| --- | --- | --- |
| COc1cc2ccccc2cc1C(=O)N(CCN(C)C)c1nc2c(F)cccc2s1 | 9.27% | – |
| O=C(Nc1ccc(F)cc1)C1CCN(C(=O)c2ccc([N+](=O)[O-])cc2)CC1 | 11.3% | – |
| O=C(Nc1ccc2ccccc2c1[N+](=O)[O-])c1ccccc1 | 14.6% | – |
| CCN(C[C@H]1N[C@@](CC)(C(=O)OC)[C@H]2C(=O)N(Cc3ccccc3)C(=O)[C@@H]12)S(=O)(=O)c1ccc(C(F)(F)F)cc1 | -4.29% | – |
| CCOC(=O)c1cc(C#N)c(N2CCCCC2)nc1-c1ccccc1 | – | 13 µM (active) |
| CCC1([N+](=O)[O-])COC(c2ccc(C(C)C)cc2)OC1 (stereo not drawn) | 1.18% | – |
| CCCCSc1nc2ccccc2[nH]1 | -11% | – |
| Cc1ccccc1Nc1nnc(C)c(=O)[nH]1 | -1.32% | – |
| Cc1ccc(N2NC(=O)/C(=C/C=C/c3ccco3)C2=O)cc1C | – | 23.1 µM (active) |
| O=C(Nc1ccccc1F)c1ccc(S(=O)(=O)N2CCCCCC2)cc1 | 6.55% | – |
| COC(=O)[C@]1(C)N[C@H](CN(C)C(=O)c2ccc(C(C)(C)C)cc2)[C@@H]2C(=O)N(C)C(=O)[C@@H]21 | 21% | – |
| O=C(NCc1cc(C(F)(F)F)cc(C(F)(F)F)c1)C1CC(c2cccc(F)c2)=NO1 (stereo not drawn) | -1.76% | – |
| COc1ccccc1C(=O)OCC(=O)Nc1cccc(S(=O)(=O)NC2=NCCCCC2)c1 | – | 18.4 µM (active) |
| Cc1csc2nc(COC(=O)c3cccc(N(C)C)c3)cc(=O)n12 | -6.53% | – |
| C=CC(=O)OCCOCCOCCOCCOC(=O)C=C | – | 5.8 µM (active) |
| CC(=O)c1cccc(OCC(=O)OCC(=O)Nc2cc(S(=O)(=O)N3CCCCC3)ccc2C)c1 | -31.7% | – |
| COc1ccc(Cl)cc1NC(=O)CN1CCN(C(=O)N2CCOCC2)CC1 | -0.173% | – |
| COc1ccc(CCNC(=O)c2cc(-c3ccc4c(c3)OCO4)on2)cc1OC | -10.3% | – |
| COc1ccc(C2(c3ccc(OC)cc3)NC(=O)N(CC(=O)Nc3cc(C)on3)C2=O)cc1 | 18.8% | – |
| CC(C)C(NC(=O)c1c(F)cccc1F)C(=O)NNC(=O)c1ccccc1 (stereo not drawn) | 5.67% | – |
| COc1ccc(CNCCCn2cnc3c(OCc4ccccc4)ncnc32)cc1 | 1.64% | – |
| Cc1ccc(S(=O)(=O)N2CCN(c3ccccc3)CC2)cc1C | 1.22% | – |
| CCOc1ccc(NC(=O)CN(C)C(=O)CSc2ccccc2)cc1OCC | 3.05% | – |
| Cc1cc(S(=O)(=O)c2cc3ccc(O)c(C)c3oc2=O)ccc1F | – | 10.3 µM (active) |
| Cc1onc(-c2c(F)cccc2Cl)c1C(=O)N(C)CC(=O)Nc1cccc(F)c1 | 7.52% | – |
| CCc1nnc(NC(=O)c2cc(S(=O)(=O)N3CCN(CC)CC3)ccc2Cl)s1 | -8.12% | – |
| CCC1(C)Cc2c(sc3nc(SC)nc(N)c23)CO1 (stereo not drawn) | -0.174% | – |
| Cc1ccc(S(=O)(=O)Oc2ccc(/C=N/NC(=O)c3ccncc3)cc2)cc1 | 11% | – |
